Reference: ChEMBL document CHEMBL3988442, “University of Dundee, Small-Polar-MMV Screening Library” (2021)
The whole screen tested about 48,000 compounds, of which about 13,000 (27%) showed an effect of 50% or more. The list shows a part of the results.

System: Wolbachia pipientis
Test: Anti-Wolbachia Cell-Based Screen
Type: functional
Set-up: scale not given: in the data most compounds retested in dose-response had high values
Conditions: 5 µM

SMILES | Percent Effect [%]
CCCN(Cc1ccc(S(=O)(=O)NC)cc1)Cc1ccccc1OC | 2.153
CCc1c(C)nn2c(O)cc(C3CCN(C(=O)C4CC4)C3)nc12 (centres undefined) | 96.58
CCN(CC)c1nc(C)cc(C(=O)Nc2cnn(CC)c2)n1 | 114.1
CCS(=O)(=O)N1CCC(c2nnc(C3CC3)o2)CC1 | -10.63
CCC(Nc1nc(C(C)C)nc2c1cnn2C)c1ccncc1 (centres undefined) | -4.681
COC(=O)C(O)C1CCN(Cc2cccc(-n3cccn3)c2)CC1 (centres undefined) | 8.265
CCCC(NC(=O)c1ccc(OC)cc1F)c1nnn[nH]1 (centres undefined) | -0.1945
CCN1C[C@H]2CCN(C(=O)C3CCCO3)CC[C@H]2S1(=O)=O (some centres undefined) | -2.394
O=C(O)C(F)(F)F.c1cncc(N2CCCC3(CCN(CC4CCCO4)CC3)C2)c1 (centres undefined) | 83.5
COc1ccc(C(=O)N(C2CC2)C2CC(=O)NC2=O)cc1 (centres undefined) | -6.531
Cc1nn(C)c(C)c1C1CCCN1Cc1nc(-c2ccco2)no1 (centres undefined) | 17.11
Cc1cc(CN(C)C(=O)NC2CCC(O)CC2)no1 (centres undefined) | -5.162
Cc1cnc(C)c(N2CCC(c3nccn3Cc3cscn3)CC2)n1 | 32.35
Cc1cc(C)cc(C2(C(=O)NC(C)Cn3ccnc3)CC2)c1 (centres undefined) | -3.779
CC(=O)NCC1CN(c2ccc3c(Cl)ccnc3c2F)CCO1 (centres undefined) | -19.58
O=C(Cc1ccncc1)N1C[C@@H]2CC[C@H](C1)N(Cc1ccccc1)C2=O | 6.116
CCOCC(=O)NC1(c2cccc(Cl)c2)CC1 | -6.24
CC(NC(=O)NCCCn1cccn1)c1cccnc1 (centres undefined) | 14.81
O=C(c1ccco1)N1CCC2(CCOC2)C1 (centres undefined) | 5.675
O=C(NCC1(N2CCOCC2)CCSC1)Nc1cn[nH]c1 (centres undefined) | 6.407
O=C(c1cn[nH]c1)N1CCC2(CCCN(Cc3ccc(F)c(F)c3)C2)C1 (centres undefined) | -7.691
c1cnc(N2CCC(NCc3cnc(C4CCC4)s3)CC2)nc1 | 3.36
Cc1ccc2c(c1)C(NCc1nccn1Cc1ccccc1)CCCO2 (centres undefined) | -18.78

SMILES | Percent Effect [%]
Cc1nc(CCN(C)C(=O)C2COc3ccccc3C2)no1 (centres undefined) | -0.4164
CC(C)(NCC(=O)N1CCCC(C(N)=O)C1)c1ccc(Cl)cc1 (centres undefined) | 1.343
CC(C)N1CCC(C(=O)N2CCCN(c3ccccc3)CC2)CC1 | 106.5
CCSc1ccc(C(C)NC(=O)CCS(C)(=O)=O)cc1 (centres undefined) | -10.2
CC(NCc1cccc(S(=O)(=O)N(C)C)c1)c1cccnc1 (centres undefined) | -5.764
CC(Nc1cccc(COCc2ccco2)c1)C(=O)NC(N)=O (centres undefined) | 118
COc1ccc(OC)c(C(C)Nc2nc3c(C)nn(C)c3c(=O)n2C)c1 (centres undefined) | -10.12
N#Cc1cc(F)c(NCCc2ccc(S(N)(=O)=O)cc2)c(F)c1 | 2.812
O=C(NC1CCC1)[C@@H]1CCO[C@@H]2CCN(C3CCCC3)C[C@H]21.O=C(O)C(F)(F)F | -6.007
CN(C)C(C(=O)NCC1(C)COC1)c1cccc(F)c1 (centres undefined) | 3.319
CCCN(Cc1nc2ccccc2[nH]1)Cc1ccccc1OC | -7.618
Cc1nonc1CC(=O)N1C[C@@H]2CC[C@H](C1)N(Cc1ccccc1)C2=O | -22.99
Cn1cc(C(=O)Nc2ccc3c(c2)CN(C(=O)C2CC2)CC3)nn1 | 116.9
COc1ccc(CNc2cnn(CC(F)F)c2)cc1 | 98.47
CCN(Cc1noc(C2CCC2)n1)C(=O)c1cnc2ccccc2c1 | 94.43
CN1CCN([C@@H]2CN(C(=O)CCOc3ccccc3)C[C@H]2O)CC1 | 98.51
CN(C)C(=O)c1cccc(CCNS(C)(=O)=O)c1 | -0.05313
CCn1ccc2ccnc(CC3CN(C(=O)Cn4ccnc4C)C3)c21.O=CO | 124.4
CCNC(=O)N1C[C@@H]2OCC(=O)N(C(C)C)[C@@H]2C1 | -6.666
Cc1cccc(N(CCC(N)=O)CC(=O)Nc2cc(Cl)ccc2Cl)c1 | -1.848
CN1CCCN(C(=O)c2cccn2-c2ccc3c(c2)OCCO3)CC1 | 88.31
O=S(=O)(CCN1CCOC(Cn2cccn2)C1)C(F)(F)F (centres undefined) | 8.008
COc1ccccc1OCCNC(=O)NCc1nc(C)no1 | -10.03

SMILES | Percent Effect [%]
Cc1occc1C(=O)NCC(=O)N1CCC(COc2ccccc2)CC1 | 1.262
CN(Cc1nc(-c2ccccc2)no1)C(=O)CNS(C)(=O)=O | -1.951
NC1(CN2CCOCC2)CCCCC1 | 80.74
CN(Cc1ccsc1)C(=O)c1ccc(C2CCCO2)s1 (centres undefined) | -3.526
COCc1ncn2c1CN(C(=O)c1ccc3ccccc3n1)CC2.O=C(O)C(F)(F)F | 86.38
Cc1nc(CN2CCC(CNC(=O)Nc3ccccn3)CC2)oc1C | 15.98
CN(C)C(=O)N1Cc2ccccc2C2(CCNCC2)C1.Cl | -11
CC(=O)NC1CCN(C(=O)Nc2cccc(C(F)(F)F)c2)CC1 | -0.6218
O=C(CCS(=O)(=O)C1CCCC1)N1CCC(O)(C(F)(F)F)C1 (centres undefined) | -5.456
COc1ccc(Cl)cc1NC(=O)N(C)CC(O)COCCOC(C)C (centres undefined) | -8.214
CNC(=O)COc1ccc(CNc2c(Cl)cccc2C#N)cc1 | -7.522
CCc1cnc(N)nc1N(C)CCc1cnn(C)c1 | 112.4
O=C1CCOC[C@]2(CN(Cc3ccccc3)C[C@H]2c2cccnc2)N1 | 97.51
COc1cc(N2CCC3(CC2)CN(CCO)c2ccccc23)ncn1 | 112.4
Cc1csc(N2CCCN(C(=O)C(C(C)C)n3cncn3)CC2)n1 (centres undefined) | -4.935
CC(C)c1noc([C@@H]2Cc3[nH]cnc3CN2C(=O)Nc2ccccc2)n1 | 2.136
O=C(O)Cn1ccc(=O)c2ccc(Cl)cc21 | 126.4
CS(=O)(=O)N1CCC(c2nnc(CN3CCCC3)n2C2CC2)CC1 | -12.66
CCC(=O)NCC(CC)Oc1cccc(F)c1 (centres undefined) | -9.029
CCc1nnc2n1CCN(C(=O)c1cc3c(F)cccc3[nH]1)C2 | 92
CN(CCO)C(=O)c1coc(CN2CCN(c3ccccc3F)CC2)n1 | 24.23
Cc1nn(C)c(Cl)c1C1CCCN1CC(=O)NCc1ccccn1 (centres undefined) | -3.313
Cc1oncc1C(=O)N[C@@H]1CN(Cc2ccco2)C[C@@H]2CCCO[C@@H]21.O=C(O)C(F)(F)F | 107.8
